In ChEMBL document CHEMBL2218924, “A broad activity screen in support of a chemogenomic map for kinase signalling research and drug discovery” (Biochem J, 2013) one finds residual activity data, which are given here for five compounds.

Assay [1] concerns the target BDNF/NT-3 growth factors receptor (Homo sapiens) (UniProt Q16620). The settings on record: at 10 µM.
Assay [2] has as its target T1, Tyrosine-protein kinase TXK (Homo sapiens) (UniProt P42681).
T1 sequence (whole entry): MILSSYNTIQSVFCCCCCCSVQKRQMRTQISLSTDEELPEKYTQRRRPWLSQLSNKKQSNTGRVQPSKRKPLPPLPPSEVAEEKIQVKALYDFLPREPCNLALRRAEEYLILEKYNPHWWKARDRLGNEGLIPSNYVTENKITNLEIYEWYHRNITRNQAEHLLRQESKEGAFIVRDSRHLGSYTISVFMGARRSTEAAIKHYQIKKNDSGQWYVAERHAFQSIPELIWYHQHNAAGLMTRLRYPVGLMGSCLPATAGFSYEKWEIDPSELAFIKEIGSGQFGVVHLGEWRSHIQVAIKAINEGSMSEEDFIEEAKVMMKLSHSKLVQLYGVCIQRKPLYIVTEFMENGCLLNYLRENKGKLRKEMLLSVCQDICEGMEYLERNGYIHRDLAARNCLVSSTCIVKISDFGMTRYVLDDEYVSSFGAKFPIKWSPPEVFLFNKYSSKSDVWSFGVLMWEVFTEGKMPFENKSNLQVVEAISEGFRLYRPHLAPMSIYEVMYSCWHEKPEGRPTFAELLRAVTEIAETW
As to conditions: at 1 µM.

Assay [3] concerns the target T1, Tyrosine-protein kinase TXK (Homo sapiens). The settings on record: at 10 µM.
The target in assay [4] is T2, Serine/threonine-protein kinase ULK2 (Homo sapiens) (UniProt Q8IYT8).
T2 sequence (whole entry): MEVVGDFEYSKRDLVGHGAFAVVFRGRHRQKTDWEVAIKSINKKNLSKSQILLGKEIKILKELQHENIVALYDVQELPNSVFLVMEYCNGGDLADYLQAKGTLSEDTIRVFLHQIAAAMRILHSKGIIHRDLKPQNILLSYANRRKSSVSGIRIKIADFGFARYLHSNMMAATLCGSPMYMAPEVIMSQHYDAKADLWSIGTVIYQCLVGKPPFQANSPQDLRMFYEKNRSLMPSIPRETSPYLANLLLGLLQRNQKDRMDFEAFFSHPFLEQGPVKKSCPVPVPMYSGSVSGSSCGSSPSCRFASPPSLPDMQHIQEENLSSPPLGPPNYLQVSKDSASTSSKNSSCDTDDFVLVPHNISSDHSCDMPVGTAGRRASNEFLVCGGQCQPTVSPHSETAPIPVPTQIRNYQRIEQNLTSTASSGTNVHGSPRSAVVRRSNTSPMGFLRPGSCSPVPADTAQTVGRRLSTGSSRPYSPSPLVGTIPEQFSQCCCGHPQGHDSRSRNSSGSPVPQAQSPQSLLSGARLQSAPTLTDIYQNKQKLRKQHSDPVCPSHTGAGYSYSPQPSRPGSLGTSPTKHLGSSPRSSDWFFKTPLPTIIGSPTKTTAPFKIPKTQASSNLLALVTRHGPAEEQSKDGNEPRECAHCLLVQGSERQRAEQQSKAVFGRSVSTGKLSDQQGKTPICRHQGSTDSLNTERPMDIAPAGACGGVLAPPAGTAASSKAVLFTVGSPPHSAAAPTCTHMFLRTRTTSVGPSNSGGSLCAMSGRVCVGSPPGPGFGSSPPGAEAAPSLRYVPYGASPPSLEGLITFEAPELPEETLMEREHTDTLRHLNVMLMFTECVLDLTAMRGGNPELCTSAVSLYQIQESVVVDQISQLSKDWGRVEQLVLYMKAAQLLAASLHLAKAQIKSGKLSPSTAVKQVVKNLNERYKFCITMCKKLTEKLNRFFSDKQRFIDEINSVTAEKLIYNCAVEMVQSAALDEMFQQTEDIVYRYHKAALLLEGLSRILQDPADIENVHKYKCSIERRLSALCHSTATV
As to conditions: at 1 µM.

The target in assay [5] is T2, Serine/threonine-protein kinase ULK2 (Homo sapiens). The settings on record: at 10 µM.
For assay [6], the target named is T3, Serine/threonine-protein kinase ULK3 (Homo sapiens) (UniProt Q6PHR2).
T3 sequence (whole entry): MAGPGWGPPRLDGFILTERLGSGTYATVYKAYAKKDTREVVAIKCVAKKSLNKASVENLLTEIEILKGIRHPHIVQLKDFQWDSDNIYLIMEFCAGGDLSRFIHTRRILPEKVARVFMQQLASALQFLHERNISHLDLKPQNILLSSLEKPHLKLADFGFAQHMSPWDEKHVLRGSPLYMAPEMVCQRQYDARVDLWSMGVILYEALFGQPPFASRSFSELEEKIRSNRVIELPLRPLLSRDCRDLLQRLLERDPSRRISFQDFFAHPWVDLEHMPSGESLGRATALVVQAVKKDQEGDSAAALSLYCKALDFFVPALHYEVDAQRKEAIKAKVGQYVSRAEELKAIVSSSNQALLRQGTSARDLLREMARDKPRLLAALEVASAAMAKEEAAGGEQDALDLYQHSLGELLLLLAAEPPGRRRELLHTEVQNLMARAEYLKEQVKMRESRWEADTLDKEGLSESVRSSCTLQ
As to conditions: at 1 µM.

Assay [7] concerns the target T3, Serine/threonine-protein kinase ULK3 (Homo sapiens). The settings on record: at 10 µM.
The target of assay [8] is Serine/threonine-protein kinase VRK2 (Homo sapiens) (UniProt Q86Y07). The settings on record: at 1 µM.
Serine/threonine-protein kinase VRK2 (Homo sapiens), sequence (Q86Y07 whole entry): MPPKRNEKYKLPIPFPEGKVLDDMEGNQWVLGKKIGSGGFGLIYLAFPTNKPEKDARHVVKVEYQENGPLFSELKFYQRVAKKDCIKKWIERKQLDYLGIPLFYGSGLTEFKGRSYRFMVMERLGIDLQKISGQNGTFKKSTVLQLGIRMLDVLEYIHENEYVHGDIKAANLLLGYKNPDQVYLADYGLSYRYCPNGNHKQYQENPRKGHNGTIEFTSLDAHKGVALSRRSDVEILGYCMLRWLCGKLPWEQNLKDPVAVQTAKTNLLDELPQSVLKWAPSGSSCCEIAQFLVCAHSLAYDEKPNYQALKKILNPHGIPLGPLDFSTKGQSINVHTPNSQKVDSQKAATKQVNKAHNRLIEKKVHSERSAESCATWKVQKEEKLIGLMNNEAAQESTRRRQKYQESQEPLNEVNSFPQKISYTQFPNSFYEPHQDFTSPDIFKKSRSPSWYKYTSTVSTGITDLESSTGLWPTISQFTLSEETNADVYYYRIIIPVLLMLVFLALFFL
Assay [9] has the same target. As to conditions: at 10 µM.
For assay [10], the target named is Serine/threonine-protein kinase WNK2 (Homo sapiens) (UniProt Q9Y3S1). As to conditions: at 1 µM.
Serine/threonine-protein kinase WNK2 (Homo sapiens), sequence (Q9Y3S1 whole entry): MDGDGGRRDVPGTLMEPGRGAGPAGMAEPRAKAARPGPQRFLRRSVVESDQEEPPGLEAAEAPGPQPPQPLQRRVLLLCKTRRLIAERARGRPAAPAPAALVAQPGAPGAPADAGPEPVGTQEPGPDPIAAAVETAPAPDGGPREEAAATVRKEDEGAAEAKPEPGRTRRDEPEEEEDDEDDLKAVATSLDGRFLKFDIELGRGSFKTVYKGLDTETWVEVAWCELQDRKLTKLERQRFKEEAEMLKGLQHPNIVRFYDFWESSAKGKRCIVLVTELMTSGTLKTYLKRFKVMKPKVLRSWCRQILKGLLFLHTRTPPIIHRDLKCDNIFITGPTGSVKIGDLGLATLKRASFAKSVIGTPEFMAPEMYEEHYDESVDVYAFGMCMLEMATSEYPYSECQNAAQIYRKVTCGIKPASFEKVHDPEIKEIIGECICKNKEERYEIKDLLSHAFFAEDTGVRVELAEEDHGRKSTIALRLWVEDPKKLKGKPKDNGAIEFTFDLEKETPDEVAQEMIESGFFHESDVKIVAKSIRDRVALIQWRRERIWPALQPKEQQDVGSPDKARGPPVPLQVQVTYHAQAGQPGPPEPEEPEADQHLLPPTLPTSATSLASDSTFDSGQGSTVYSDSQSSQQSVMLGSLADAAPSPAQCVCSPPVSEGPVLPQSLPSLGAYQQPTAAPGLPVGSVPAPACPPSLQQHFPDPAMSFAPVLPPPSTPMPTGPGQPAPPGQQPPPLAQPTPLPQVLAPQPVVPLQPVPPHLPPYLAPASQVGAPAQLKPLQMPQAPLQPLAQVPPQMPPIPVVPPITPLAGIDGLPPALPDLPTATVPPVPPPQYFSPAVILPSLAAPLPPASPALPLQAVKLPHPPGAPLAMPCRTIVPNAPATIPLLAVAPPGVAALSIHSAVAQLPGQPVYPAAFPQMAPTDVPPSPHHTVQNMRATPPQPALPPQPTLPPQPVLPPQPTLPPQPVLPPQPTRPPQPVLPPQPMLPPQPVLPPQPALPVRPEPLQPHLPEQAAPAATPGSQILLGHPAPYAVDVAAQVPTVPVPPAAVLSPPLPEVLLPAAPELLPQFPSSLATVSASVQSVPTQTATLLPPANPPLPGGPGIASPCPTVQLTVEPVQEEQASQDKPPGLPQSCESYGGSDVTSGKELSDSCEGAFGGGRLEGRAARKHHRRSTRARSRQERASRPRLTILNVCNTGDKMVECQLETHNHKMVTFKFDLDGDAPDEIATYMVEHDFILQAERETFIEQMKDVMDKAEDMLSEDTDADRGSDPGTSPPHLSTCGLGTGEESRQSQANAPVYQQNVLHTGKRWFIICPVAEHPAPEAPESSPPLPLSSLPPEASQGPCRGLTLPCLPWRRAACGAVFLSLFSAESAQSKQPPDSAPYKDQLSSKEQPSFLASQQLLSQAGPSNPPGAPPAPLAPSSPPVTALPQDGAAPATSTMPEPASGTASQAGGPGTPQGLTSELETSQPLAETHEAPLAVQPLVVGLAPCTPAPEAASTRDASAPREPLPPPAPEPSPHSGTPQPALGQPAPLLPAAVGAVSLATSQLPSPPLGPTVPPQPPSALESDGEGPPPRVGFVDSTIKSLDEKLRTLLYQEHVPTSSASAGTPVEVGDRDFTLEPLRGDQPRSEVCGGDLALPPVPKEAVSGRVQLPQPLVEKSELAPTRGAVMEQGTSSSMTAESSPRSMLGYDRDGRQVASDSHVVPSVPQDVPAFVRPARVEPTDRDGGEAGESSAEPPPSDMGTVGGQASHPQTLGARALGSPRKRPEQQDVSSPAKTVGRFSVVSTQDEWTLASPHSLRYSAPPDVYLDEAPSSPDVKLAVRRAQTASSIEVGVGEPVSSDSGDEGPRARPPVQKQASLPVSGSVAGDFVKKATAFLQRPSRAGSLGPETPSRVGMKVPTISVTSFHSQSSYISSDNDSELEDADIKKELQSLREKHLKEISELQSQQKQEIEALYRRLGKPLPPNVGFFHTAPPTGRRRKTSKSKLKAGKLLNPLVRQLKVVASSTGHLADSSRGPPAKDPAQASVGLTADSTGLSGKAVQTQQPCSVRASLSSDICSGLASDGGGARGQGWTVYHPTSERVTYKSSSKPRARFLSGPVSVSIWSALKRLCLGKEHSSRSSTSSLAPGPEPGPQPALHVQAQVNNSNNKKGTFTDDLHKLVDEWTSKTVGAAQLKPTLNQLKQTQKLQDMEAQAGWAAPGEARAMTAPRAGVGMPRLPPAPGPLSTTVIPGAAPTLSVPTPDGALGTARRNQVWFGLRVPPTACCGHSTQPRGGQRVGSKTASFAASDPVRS
Assay [11] has the same target. The settings on record: at 10 µM.
The target in assay [12] is Serine/threonine-protein kinase WNK3 (Homo sapiens) (UniProt Q9BYP7). The settings on record: at 1 µM.
Serine/threonine-protein kinase WNK3 (Homo sapiens), sequence (Q9BYP7 whole entry): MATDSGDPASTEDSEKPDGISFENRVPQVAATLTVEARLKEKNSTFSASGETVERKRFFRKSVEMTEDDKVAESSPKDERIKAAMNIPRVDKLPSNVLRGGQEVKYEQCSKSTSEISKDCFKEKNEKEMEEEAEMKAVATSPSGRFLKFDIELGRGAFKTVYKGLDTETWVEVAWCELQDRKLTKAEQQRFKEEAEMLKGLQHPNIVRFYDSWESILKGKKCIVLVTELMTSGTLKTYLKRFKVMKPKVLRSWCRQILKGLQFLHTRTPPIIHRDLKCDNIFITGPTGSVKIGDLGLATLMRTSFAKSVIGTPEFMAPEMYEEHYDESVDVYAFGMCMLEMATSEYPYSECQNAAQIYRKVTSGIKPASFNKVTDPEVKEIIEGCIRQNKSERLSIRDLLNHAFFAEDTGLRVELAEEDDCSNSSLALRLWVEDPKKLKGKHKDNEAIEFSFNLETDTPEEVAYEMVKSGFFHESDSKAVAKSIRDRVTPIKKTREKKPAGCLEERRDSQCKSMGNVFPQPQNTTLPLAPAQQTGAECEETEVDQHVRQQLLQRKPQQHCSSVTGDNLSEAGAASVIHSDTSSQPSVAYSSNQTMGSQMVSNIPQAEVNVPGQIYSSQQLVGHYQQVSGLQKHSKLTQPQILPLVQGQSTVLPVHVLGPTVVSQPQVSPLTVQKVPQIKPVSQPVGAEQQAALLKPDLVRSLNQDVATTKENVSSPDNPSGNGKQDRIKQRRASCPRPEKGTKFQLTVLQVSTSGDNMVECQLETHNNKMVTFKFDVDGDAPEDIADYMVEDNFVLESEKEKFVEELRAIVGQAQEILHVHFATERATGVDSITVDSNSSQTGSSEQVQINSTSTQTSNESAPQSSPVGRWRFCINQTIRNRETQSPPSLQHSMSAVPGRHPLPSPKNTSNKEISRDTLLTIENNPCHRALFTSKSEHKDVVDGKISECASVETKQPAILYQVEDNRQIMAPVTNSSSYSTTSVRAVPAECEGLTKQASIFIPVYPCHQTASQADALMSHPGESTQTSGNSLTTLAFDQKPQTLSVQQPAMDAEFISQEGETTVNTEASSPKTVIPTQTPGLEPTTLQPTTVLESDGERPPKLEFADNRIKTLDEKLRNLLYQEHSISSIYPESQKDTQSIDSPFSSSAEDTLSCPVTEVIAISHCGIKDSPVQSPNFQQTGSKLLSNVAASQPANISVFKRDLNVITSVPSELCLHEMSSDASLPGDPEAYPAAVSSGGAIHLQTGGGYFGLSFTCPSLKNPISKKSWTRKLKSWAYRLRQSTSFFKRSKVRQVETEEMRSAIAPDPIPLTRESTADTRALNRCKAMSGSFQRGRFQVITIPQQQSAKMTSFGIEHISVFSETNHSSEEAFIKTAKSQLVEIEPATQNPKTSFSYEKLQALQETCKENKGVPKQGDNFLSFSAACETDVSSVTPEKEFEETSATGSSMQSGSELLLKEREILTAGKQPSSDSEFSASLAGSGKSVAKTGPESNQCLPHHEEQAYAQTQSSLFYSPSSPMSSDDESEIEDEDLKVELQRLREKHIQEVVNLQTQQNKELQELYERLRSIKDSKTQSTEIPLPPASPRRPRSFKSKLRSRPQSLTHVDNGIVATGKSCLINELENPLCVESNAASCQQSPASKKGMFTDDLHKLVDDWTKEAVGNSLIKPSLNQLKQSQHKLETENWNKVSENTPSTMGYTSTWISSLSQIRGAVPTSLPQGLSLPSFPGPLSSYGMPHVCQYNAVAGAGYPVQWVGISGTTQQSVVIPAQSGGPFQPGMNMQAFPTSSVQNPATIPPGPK
Assay [13] has the same target. As to conditions: at 10 µM.
Assay [14] concerns the target Tyrosine-protein kinase Yes (Homo sapiens) (UniProt P07947). As to conditions: at 1 µM.
For assay [15] the target is unchanged. As to conditions: at 10 µM.
The target in assay [16] is T4, Tyrosine-protein kinase ZAP-70 (Homo sapiens) (UniProt P43403).
T4 sequence (whole entry): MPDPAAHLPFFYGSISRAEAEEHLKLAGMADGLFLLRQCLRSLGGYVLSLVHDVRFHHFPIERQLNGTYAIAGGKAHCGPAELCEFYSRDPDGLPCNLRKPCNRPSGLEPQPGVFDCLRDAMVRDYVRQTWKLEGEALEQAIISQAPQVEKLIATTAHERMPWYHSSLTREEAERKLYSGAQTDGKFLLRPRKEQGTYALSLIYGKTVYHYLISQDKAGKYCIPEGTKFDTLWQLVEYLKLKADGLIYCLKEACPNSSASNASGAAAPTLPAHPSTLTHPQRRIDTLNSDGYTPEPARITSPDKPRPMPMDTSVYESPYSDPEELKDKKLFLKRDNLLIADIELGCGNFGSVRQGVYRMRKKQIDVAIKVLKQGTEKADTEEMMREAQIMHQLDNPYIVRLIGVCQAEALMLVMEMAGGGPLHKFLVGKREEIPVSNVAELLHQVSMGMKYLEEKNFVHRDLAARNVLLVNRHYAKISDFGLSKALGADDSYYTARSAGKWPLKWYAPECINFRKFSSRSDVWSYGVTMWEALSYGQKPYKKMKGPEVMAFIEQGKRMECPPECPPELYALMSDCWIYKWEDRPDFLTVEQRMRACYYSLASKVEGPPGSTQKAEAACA
The settings on record: at 1 µM.

The target of assay [17] is Death-associated protein kinase 3 (Homo sapiens) (UniProt O43293). The settings on record: at 1 µM.
Death-associated protein kinase 3 (Homo sapiens), sequence (O43293 whole entry, looked up): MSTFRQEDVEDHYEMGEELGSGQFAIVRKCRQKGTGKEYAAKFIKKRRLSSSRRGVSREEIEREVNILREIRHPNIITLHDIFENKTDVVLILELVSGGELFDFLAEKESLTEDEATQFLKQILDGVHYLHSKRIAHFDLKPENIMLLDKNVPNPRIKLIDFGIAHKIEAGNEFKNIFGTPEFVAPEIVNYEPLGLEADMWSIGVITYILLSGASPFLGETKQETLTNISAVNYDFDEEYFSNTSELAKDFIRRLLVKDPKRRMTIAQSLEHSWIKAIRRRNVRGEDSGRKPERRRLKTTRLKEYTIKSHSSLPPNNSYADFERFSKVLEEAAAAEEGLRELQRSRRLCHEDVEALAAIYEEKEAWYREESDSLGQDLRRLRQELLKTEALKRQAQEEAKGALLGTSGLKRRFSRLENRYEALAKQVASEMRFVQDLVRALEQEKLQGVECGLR
For assay [18] the target is unchanged. The settings on record: at 10 µM.
The target in assay [19] is RAF proto-oncogene serine/threonine-protein kinase (Homo sapiens) (UniProt P04049). The settings on record: at 1 µM.
For assay [20] the target is unchanged. The settings on record: at 10 µM.

With `NC(=O)c1ccc2[nH]c(-c3ccc(Oc4ccc(Cl)cc4)cc3)nc2c1`, the residual activity amounted to 101% in assay [1]; 96% in [2]; 92% in assay [3]; 97% in assay [4]; 93% in assay [5]; 90% in assay [6]. In addition, the residual activity in [7] is 87%; in [8], 88% (inactive); in assay [9], 82%; in [10] it was 90% (inactive); in assay [11], 78%; in assay [12] it was 93% (inactive). In addition, the residual activity in assay [13] was determined as 86%; in assay [14], 112%; in assay [15], 105%; in assay [16], 95%; in assay [17], 92%; in [18], 106%. The residual activity in assay [19] was 75%; in [20], 74%.
For `COc1cc2ncnc(N3CCN(C(=O)Nc4ccc(Oc5ccccc5)cc4)CC3)c2cc1OC`, the residual activity was found to be 44% in [1]; 108% in [2]; 119% in assay [3]; 100% in assay [4]; 100% in assay [5]; 97% in assay [6]. The residual activity in assay [7] was 90%; in assay [8], 94% (inactive); in [9] it was 86%; in assay [10], 84% (inactive); in [11], 48%; in assay [12] it was 80% (inactive). Also, the residual activity in assay [13] amounted to 58%; in assay [14] it was 103%; in assay [15], 105%; in assay [16] it was 102%; in assay [17] it was 105%; in assay [18] it was 144%. Also, the residual activity in assay [19] is 78%; in [20], 93%.
As to `O=C(O)c1ccc2c3c1cccc3c(=O)n1c3ccccc3nc21`, the residual activity came out at 59% in assay [1]; 77% in [2]; 60% in assay [3]; 90% in assay [4]; 48% in assay [5]; 91% in assay [6]. Besides, the residual activity in assay [7] was 70%; in assay [8], 105% (inactive); in [9] it was 89%; in [10] it was 113% (inactive); in assay [11] it was 106%; in assay [12], 111% (inactive). The residual activity in [13] turned out to be 97%; in [14], 118%; in assay [15], 103%; in assay [16] it was 113%; in [17], 60%; in [18], 14%. In addition, the residual activity in [19] came to 83%; in [20], 89%.
Regarding `O=c1c2ccccc2[nH]c(=S)n1CCN1CCC(=C(c2ccc(F)cc2)c2ccc(F)cc2)CC1`, the residual activity in assay [1] worked out at 59%; in [2], 102%; in assay [3], 80%; in assay [4], 109%; in assay [5], 98%; in assay [6] it was 107%. Further, the residual activity in assay [7] was 94%; in [8], 116% (inactive); in assay [9], 99%; in assay [10] it was 113% (inactive); in assay [11], 94%; in assay [12], 116% (inactive). Also, the residual activity came to 102% in assay [13]; 105% in [14]; 96% in assay [15]; 101% in assay [16]; 75% in [17]; 74% in [18]. For the same compound, the residual activity in [19] was determined as 83%; in assay [20] it was 94%.
For the compound `COc1cccc(-c2cc(=O)c3ccccc3o2)c1N`, the residual activity in [1] is 87%; in [2], 77%; in assay [3], 73%; in assay [4], 117%; in assay [5], 108%; in assay [6], 100%. The residual activity in assay [7] is 105%; in assay [8] it was 99% (inactive); in assay [9], 96%; in [10] it was 104% (inactive); in assay [11] it was 102%; in assay [12], 82% (inactive). The residual activity in [13] was 100%; in assay [14], 123%; in assay [15], 106%; in [16], 137%; in assay [17], 105%; in [18], 101%. Moreover, the residual activity came out at 85% in [19] and 86% in assay [20].

For orientation: residual activity means the signal under treatment as a percentage of the control signal.
